Here are results for 20 molecules from PubChem BioAssay (NCATS).

Structures are written as SMILES. Inconclusive results are not listed. Values without a mark were called inactive. Calls come from the whole dose curve; as a rule, active = well fitted inhibition curve with a large enough effect; inconclusive = small, poorly fitted or top-dose-only effect; inactive = flat fitted curve, though single readings scatter.

The experiment deals with Lysine-specific demethylase 5B (Homo sapiens) (UniProt Q9UGL1). In words: Optimization screen for KDM5B Histone Demethylases FDH coupled qHTS against the LOPAC library (AID 1347166). Note: 0% is about no effect. Conditions: KDM5B demethylation, FDH-coupled NADH fluorescence (FDH is formaldehyde dehydrogenase); at 57.5 µM (top of the series). A digest of the protocol: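 KDM5BDeltaAP (200nM final) in 50mM HEPES pH 7.5, 0.01% Tween-20 was preincubated with compound for 10 min at room temperature. A substrate mix of 12.5uM H3K4Me3, 25uM a-ketoglutarate, ascorbate, Fe2+, NAD+ and formaldehyde dehydrogenase was then added. NADH fluorescence (340/450 nm) was read initially and after 30 min.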
Lysine-specific demethylase 5B (Homo sapiens), sequence (Q9UGL1 whole entry, looked up): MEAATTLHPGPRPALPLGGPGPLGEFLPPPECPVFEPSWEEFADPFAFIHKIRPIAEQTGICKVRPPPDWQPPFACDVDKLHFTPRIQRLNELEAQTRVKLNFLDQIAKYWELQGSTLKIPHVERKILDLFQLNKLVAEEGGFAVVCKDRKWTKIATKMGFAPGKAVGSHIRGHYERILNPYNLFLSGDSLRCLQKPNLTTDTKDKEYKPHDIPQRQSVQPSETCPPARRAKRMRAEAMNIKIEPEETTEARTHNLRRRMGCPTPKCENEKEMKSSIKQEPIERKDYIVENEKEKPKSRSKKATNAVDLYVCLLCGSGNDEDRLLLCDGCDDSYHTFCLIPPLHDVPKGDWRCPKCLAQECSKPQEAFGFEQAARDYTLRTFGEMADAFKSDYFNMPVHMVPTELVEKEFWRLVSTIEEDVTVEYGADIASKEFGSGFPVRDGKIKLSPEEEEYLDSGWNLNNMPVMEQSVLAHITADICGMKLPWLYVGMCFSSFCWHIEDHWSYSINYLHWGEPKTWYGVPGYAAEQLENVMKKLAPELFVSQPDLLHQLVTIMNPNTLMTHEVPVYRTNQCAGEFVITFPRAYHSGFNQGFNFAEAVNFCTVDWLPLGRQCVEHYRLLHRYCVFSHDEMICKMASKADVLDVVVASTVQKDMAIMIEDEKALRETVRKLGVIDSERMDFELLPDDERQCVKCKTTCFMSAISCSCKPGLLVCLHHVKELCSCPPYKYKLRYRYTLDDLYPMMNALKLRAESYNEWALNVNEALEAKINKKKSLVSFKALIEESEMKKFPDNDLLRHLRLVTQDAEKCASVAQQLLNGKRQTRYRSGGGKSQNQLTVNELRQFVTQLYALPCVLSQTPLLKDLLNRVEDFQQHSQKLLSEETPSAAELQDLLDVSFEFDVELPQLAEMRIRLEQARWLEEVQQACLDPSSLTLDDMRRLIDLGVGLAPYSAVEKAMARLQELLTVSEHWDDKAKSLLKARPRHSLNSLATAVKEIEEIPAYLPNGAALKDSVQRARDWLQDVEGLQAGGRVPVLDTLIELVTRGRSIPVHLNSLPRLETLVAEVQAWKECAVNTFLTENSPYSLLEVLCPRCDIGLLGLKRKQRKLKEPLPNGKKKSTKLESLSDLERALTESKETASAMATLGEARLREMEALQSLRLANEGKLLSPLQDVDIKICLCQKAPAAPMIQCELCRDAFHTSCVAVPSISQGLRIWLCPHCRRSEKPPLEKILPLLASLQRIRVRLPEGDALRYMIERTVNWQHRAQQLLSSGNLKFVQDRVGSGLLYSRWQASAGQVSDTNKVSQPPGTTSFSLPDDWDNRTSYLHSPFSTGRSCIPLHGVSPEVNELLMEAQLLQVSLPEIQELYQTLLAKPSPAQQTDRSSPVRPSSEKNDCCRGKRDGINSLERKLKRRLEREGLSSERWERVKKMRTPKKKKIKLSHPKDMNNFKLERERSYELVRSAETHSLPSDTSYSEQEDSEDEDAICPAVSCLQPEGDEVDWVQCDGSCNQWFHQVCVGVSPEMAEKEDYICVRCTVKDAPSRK
Background: In qHTS, concentration-response curves come from the screen itself.
For `Nc1ncnc2c1ncn2C1CCCC1`, the activity, negative = inhibition was -3.1%.

As to `Brc1c(Br)c(Br)c2[nH]cnc2c1Br`, the activity, negative = inhibition is 0.346%. Then `CN(C)CCCc1cc(C(=O)Nc2ccc(-c3ccncc3)cc2)ccc1O`, with -5.29%; and `N[C@@H](CCCC(=O)O)C(=O)O`, with -3.82%.

With `NC(=O)CC[C@H](N)C(=O)O`, the activity, negative = inhibition is -1.79%. As for `Cc1nc2n(c(=O)c1CCN1CCC(c3noc4cc(F)ccc34)CC1)CCCC2O` (stereo not given), the figure is -13.2%; as for `CSC(N)=NCCC[C@H](N)C(=O)O`, -3.11%.

For the molecule `NC(N)=N[C@@H](CCC(=O)O)C(=O)O`, the activity, negative = inhibition is -1.71%. `CCCn1c(=O)c2[nH]c(-c3ccc(S(=O)(=O)O)cc3)nc2n(CCC)c1=O`: the activity, negative = inhibition is 2090%. On to `Cc1ccccc1/C=C/C1=NCCN1`, for which the activity, negative = inhibition is -11.5%. `O=C(c1ccc2c(c1)OCCO2)N1CCCCC1`: the activity, negative = inhibition is -3.79%.

Take `O=C(O)CCC/C=C\C[C@@H]1[C@@H](/C=C/[C@H](O)C2Cc3ccccc3C2)[C@@H](F)C[C@@H]1O`: the activity, negative = inhibition is -5.83%.

On to `C=C(C)C1CC=C(C(=O)O)CC1` (stereo not given), for which the activity, negative = inhibition was 1.54%. `COC1(C2=NCCN2)COc2ccccc2O1` (stereo not given): the activity, negative = inhibition is -3.68%. As for `NCC(O)(CS(=O)(=O)O)c1ccc(Cl)cc1` (stereo not given), the activity, negative = inhibition was -2.36%.

For `CC(=O)C(C)=O`, the activity, negative = inhibition is -10.5%.

For `COc1cccc(OC)c1OCCNCC1CSc2ccccc2O1` (stereo not given), the activity, negative = inhibition was -14.1%.

Regarding `CSc1nc(N)c2ncn([C@@H]3O[C@H](COP(=O)(O)OP(=O)(O)O)C(O)[C@H]3O)c2n1` (stereo not given in full), the activity, negative = inhibition is -13.8%.

With `Cc1nc(N=Nc2ccc(C(=O)O)cc2)c(COP(=O)(O)O)c(C=O)c1O`, the activity, negative = inhibition is -12.4%. As for `CC#CCOC(=O)c1c(C)nc2sc3c(c2c1N)CCC(O)C3` (stereo not given), the figure is -10.9%.
